Results on 39 compounds are retold here after PubChem BioAssay (EPA / NIEHS).

Records with an inconclusive call do not appear. Some structures have more than one record in an assay (separate samples or runs), and their calls can disagree. The source made the active and inactive calls. The calls were made as follows: active = hit-call score of the fitted dose curve at least 0.9, where 1 is the maximum; inconclusive = response in the unintended direction; inactive = score below 0.9.

In the test the target is Cellular tumor antigen p53 (Homo sapiens) (UniProt P04637). Put plainly: TOX21_p53_BLA_p2_ratio: Tox21 HCT-116 p53 Agonism Beta-lactamase Assay, Ratio, Phase 2 (AID 2283592). The text has this: TOX21_p53_BLA_p2 is a cell-based, single-readout assay that uses HCT116, a human intestinal cell line, […] in a 1536-well plate.TOX21_p53_BLA_p2_ratio is an assay readout measuring reporter gene via receptor activity and designed using inducible reporter (beta lactamase induction) detected with GAL4 b-lactamase reporter gene. The signal is derived from the ratio of cleaved (ch2) to uncleaved (ch1) reporter gene substrate used as the measure of target activity.Data from the assay component TOX21_p53_BLA_p2_ratio was analyzed into 1 assay endpoint. This assay endpoint, TOX21_p53_BLA_p2_ratio, was analyzed in the positive analysis fitting direction relative to DMSO as the negative control and baseline of activity. Using a type of inducible reporter, gain-of-signal activity can be used to understand changes in the reporter gene as they relate to the gene TP53. Furthermore, this assay endpoint can be referred to as a primary readout, because this assay has produced multiple assay endpoints and this ratio serves a reporter gene function to understand target activity. To generalize the intended target to other relatable targets, this assay endpoint is annotated to the DNA binding intended target family, where the subfamily is tumor suppressor.
Sequence of Cellular tumor antigen p53 (Homo sapiens) (P04637 whole entry, looked up, the tested form may be a part): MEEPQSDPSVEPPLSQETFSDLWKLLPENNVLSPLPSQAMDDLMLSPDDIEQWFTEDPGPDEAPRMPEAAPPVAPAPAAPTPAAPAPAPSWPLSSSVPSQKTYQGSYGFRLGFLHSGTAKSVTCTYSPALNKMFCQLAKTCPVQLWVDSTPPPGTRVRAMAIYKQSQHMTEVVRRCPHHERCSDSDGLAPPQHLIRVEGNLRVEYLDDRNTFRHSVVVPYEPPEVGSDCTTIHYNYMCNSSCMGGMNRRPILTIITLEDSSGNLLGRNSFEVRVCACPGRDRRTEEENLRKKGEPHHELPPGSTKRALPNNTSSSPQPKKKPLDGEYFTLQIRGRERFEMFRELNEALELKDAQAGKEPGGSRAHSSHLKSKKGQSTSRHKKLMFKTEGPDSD
Thawing Method: Place 14 mL of pre-warmed thaw medium into a 15 mL of conical tub. Remove the vial of cells to be thawed from liquid nitrogen and thaw rapidly by placing at 37C in a water bath with gentle agitation for 1-2 minutes. Decontaminate the vial by wiping with 70% ethanol before opening in a biological safety cabinet. Transfer the vial contents drop-wise into 14 mL of thaw medium in a sterile 15-mL conical tub. Centrifuge cells at 900 rpm for 4 minutes and resuspend in thaw medium. Transfer contents to the T75 tissue culture flask containing Thaw Medium and place flask in a humidified 37C/5% CO2 incubator. Switch to growth medium at first passage.Propagation Method: Aspirate medium, rinse once in DPBS, add 0.25% Trypsin/EDTA and swirl to coat the cell evenly. Add an equal volume of Growth Medium to inactivate Trypsin after 2-3 minutes incubation at 37C. Centrifuge cells at 900 rpm for 4 minutes and resuspend in growth medium. Cell should be passage or fed at least twice a week.Assay Protocol: Harvest cells from culture in growth medium and resuspend in assay medium. 2.2 Dispense 4000 cells/5 uL/well into 1536-well black/clear bottom plates using a Multidrop dispenser. After the cells were incubated at 37C for 5 hours, 23 nL of compounds dissolved in DMSO were transferred to the assay plate by a PinTool resulting in a 217-fold dilution. Incubate the plates for 16 hours at 37C, 5% CO2. Add 1 uL of 6X LiveBLAzer FRET B/G (CCF4-AM) Substrate Mixture to each well using a BioRAPTR dispenser and incubate the plates at room temperature for 2 hours. Measure fluorescence intensity at 460 and 530 nm emission and 405 nm excitation by an Envision detector. Data is expressed as the ratio of 460nm/530nm emissions. Add 4 uL of Cell-titer Glo to each well using BioRAPTR and incubate the plates at room temperature for 2 hours. Measure fluorescence intensity by a VewLux plate reader.
For the compound `Cc1ccncc1`, the result was inactive.

Turning to `CC1(C)CC(=O)CC(C)(C)N1`, the outcome was inactive.

Turning to `C=CC(O)CCCCC` (stereo not given), the outcome was inactive.

Take `CC(O)CNCC(C)O` (stereo not given): the outcome was inactive.

For `CC1=CCC(C(C)(C)O)CC1` (stereo not given), the result was inactive.

As for `CC(=O)CCC=C(C)CCC=C(C)C`, the outcome was inactive.

In the case of `CC(=O)CC(C)(C)C1CCCCC1`, the result was inactive.

For `CC(=O)CC(=O)N(C)C`, the result was inactive.

On to `c1ccc(Cc2ccccc2)cc1`, for which the result was inactive.

For `c1ccc2scnc2c1`, the result was inactive.

As for `CC(C)(O)C(=O)c1ccc(OCCO)cc1`, the result was inactive.

On to `CC(=O)Oc1c(C)c(C)c2c(c1C)CC[C@@](C)(CCC[C@H](C)CCC[C@H](C)CCCC(C)C)O2`, for which the result was inactive.

As to `CC(=O)Nc1cc(S(=O)(=O)O)cc2cc(S(=O)(=O)O)c(N=Nc3ccccc3)c(O)c12`, the outcome was inactive.

On to `O=C(Nc1cccc(Cl)c1)OCC#CCCl`, for which the AC50 (as a rule, the midpoint of the concentration-response curve, whichever way the signal moves) was 19.9 µM (active).

As for `Nc1cc([N+](=O)[O-])ccc1C(=O)O`, the outcome was inactive.

As to `CCCCCC(=O)O[C@]1(C(C)=O)CC[C@H]2[C@@H]3CCC4=CC(=O)CC[C@]4(C)[C@H]3CC[C@@]21C`, the outcome was inactive.

In the case of `CCCCN(CCO)CCO`, the result was inactive.

On to `[O-]/[N+](=N\O)c1ccccc1`, for which the outcome was inactive.

For `CC(C)Cc1ccccc1`, the outcome was inactive.

Regarding `COC(=O)c1ccc(C(=O)OC)cc1`, the outcome was inactive.

Consider `CCCCOC(=O)C(C)OC(=O)CCC` (stereo not given), for which the outcome was inactive.

Take `NCCCOCCOCCOCCCN`: the outcome was inactive.

In the case of `CNC(=C[N+](=O)[O-])NCCSCc1ccc(CN(C)C)o1`, the result was inactive.

With `CCCCCCOc1ccc(O)cc1`, the concentration at half-maximal activity (AC50) is 34 µM (active).

With `O=c1cc(-c2ccc(O)cc2)oc2cc(O)cc(O)c12`, the result was inactive.

With `N#CCCCC(C#N)CCC#N` (stereo not given), the result was inactive.

Consider `Nc1ccn([C@H]2CC[C@@H](CO)O2)c(=O)n1`, for which the result was inactive.

For `CC/C=C\CCOC(C)OCC` (stereo not given), the outcome was inactive.

As to `C[C@H](CCC(=O)O)[C@H]1CC[C@H]2[C@@H]3CC[C@@H]4C[C@H](O)CC[C@]4(C)[C@H]3CC[C@]12C`, the outcome was inactive and the AC50 is 21.8 µM (active).

On to `Nc1ccc(O)c(N)c1`, for which the outcome was inactive.

Regarding `CCC(=O)OC(C)(C)C1CC=C(C)CC1` (stereo not given), the result was inactive.

As for `CC(=O)C1C(=O)C=C(C)OC1=O` (stereo not given), the outcome was inactive.

Turning to `CCc1cccc(O)c1`, the outcome was inactive.

For `CC/C=C\CCCCO`, the result was inactive.

On to `CCCCC/C=C\C=C\C(=O)OCC`, for which the AC50 is 75.6 µM (active).

In the case of `CC(C)COC(=O)c1ccccc1O`, the result was inactive.

As for `CCCCCCCCOS(=O)(=O)O`, the result was inactive.

As for `[Na+]`, the outcome was inactive.

For the compound `FC(F)(F)c1ccc(Cl)c(Cl)c1`, the result was inactive.
